Pf Dd2 inh = qHTS Primary assay for Inhibitors of Plasmodium falciparum Dd2 growth in vitro; P. falciparum Dd2 growth, SYBR Green, 72 h; Potency, µM (series often up to 28.9 µM), without a hit: top-dose activity, negative = inhibition, actives largely listed as inhibitors; 4.3% of 120,000 active; active = well fitted inhibition curve with a large enough effect;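 also: plate controls were DMSO vehicle for no effect and reference drug for full effect; nearly all actives have a fitted effect of over 65% in size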
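Infected erythrocytes (Dd2, 0.3% parasitemia, 2.5% hematocrit final) are added to compound in RPMI-1640/Albumax II medium, grown 72 h at 37C in low oxygen, then lysed with saponin/Triton-X containing SYBR Green and read by fluorescence.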
Starred values were filed as active, the others as inactive; i = inactive; [ ] = another dose, or the depositor's remark. This is one part of a sample in which hits are shown more often than they occur. Potency is read from the fitted curve at half-maximal effect.

SMILES	Pf Dd2 inh
CCN(CC)CCCNC(=O)Cc1ccc(NC(=O)N2CCCCc3ccccc32)cc1	17.1%
Cc1[nH]c(=O)c(C#N)cc1C(=O)N1CCC2(CC1)C(=O)Nc1ccccc12	9.6%
COc1ccc(CN2C(=O)[C@@H]3C[C@@H](O)CN3C3(CN(C4CCCCC4)C3)C2=O)cc1	i
COc1cccc(-c2nn3c(=O)cc(CN4CCN(C(=O)COc5ccccc5C)CC4)nc3s2)c1	11.2µM*
CNC(=O)c1cc[nH]c1C1CCCN(C(=O)CCc2cc(OC)no2)C1 (stereo not drawn)	-10.7%
O=C(Nc1c(C(=O)N2CCN(c3ccccc3)CC2)oc2ccccc12)c1ccc(Br)o1	10µM*
O=C(NC[C@H]1O[C@@H](CO)[C@@H](O)[C@H]1N1CCN(c2cccc(C(F)(F)F)c2)CC1)Nc1ccc(F)cc1F	i
O=C(C1CCCC1)N1CC2(CCN(Cc3c[nH]c4ccccc34)CC2)Cc2ccccc21	4.47µM*
COc1ccccc1CN1CC[C@@H]2OCC(=O)N(Cc3c[nH]c4ccccc34)[C@H]2CC1	4.47µM*
Cc1ccc(-c2nc(C3CC(=O)OC34CCCC4)n(CC(=O)O)n2)o1 (stereo not drawn)	2.0%
Cc1ccc(O)c(NC(=O)c2cc(-c3ccccc3O)no2)c1	2.24µM*
Cc1nn(-c2ccc(C(F)(F)F)cc2)c(C)c1[C@@H]1C=C[C@@H](NC(=O)CSCC(=O)O)C1	i
O=C(CC1COCCN1)N1CCC2(CCC(=O)N(CCc3ccccc3)C2)CC1 (stereo not drawn)	4.1%
CC(C)S(=O)(=O)c1oc(-c2ccc(F)cc2)nc1S(=O)(=O)c1ccccc1	6.31µM*
CCOC(=O)c1ccc(NC(=O)N2Cc3[nH]cnc3C[C@H]2c2nc(-c3ccc(OC(F)(F)F)cc3)no2)cc1	i
CCOC(=O)CNC(c1ccccc1)c1cc(Br)ccc1NC(=O)c1ccc(Cl)cc1 (stereo not drawn)	3.98µM*
COCc1ncc(C)n1CCNC(=O)Nc1ccc(C)c(C)c1	i
Cc1cccc(Nc2nc(Nc3cccc(C)c3)nc(N3CCOCC3)n2)c1	11.2µM*
COc1ccc(OCC2CCCN(C(=O)c3cn(C4CCCCC4)nn3)C2)cc1 (stereo not drawn)	-16.1%
Cn1nc(C(=O)N2C[C@@H](CO)[C@H](c3ccccn3)C2)c2ccccc21	4.3%
Cc1ccc(CN2CC[C@@](C)(O)[C@H](N3CCCC3)C2)o1	8.8%[5.79 µM]
COc1ccc(N2CCN(C(=O)c3ccc4c(c3)N(Cc3cccc(Cl)c3)C(=O)c3ccccc3S4(=O)=O)CC2)cc1	-4.9%
CCN1c2cc(C(=O)NCc3ccncc3)ccc2C(=O)N2CCCCCC21 (stereo not drawn)	-14.4%
COc1ccc(-c2ccc3ncc(Nc4cccc(Cl)c4)n3n2)cn1	-6.7%[44.1 µM]
Cc1cnc(N2CC[C@](C)(O)[C@@H](O)C2)nc1N(C)C	7.8%
SMILES	Pf Dd2 inh
COc1ccc(N2C(=O)CSC23C(=O)N(C)c2ccccc23)cc1Cl (stereo not drawn)	19.0%
O=C(c1cc(-c2cccc(C(F)(F)F)c2)c2nncn2n1)N1CCOCC1	15.3%
COc1cncc(Nc2ncc(-c3cccc(N(C)C)c3)c3c2OCC3)c1	7.08µM*
Cc1ccc(NC(=O)N2C[C@@H](F)C[C@H]2C(=O)N2CCc3ccccc3C2)c(C)c1	-21.7%
COc1ccc(-c2cc(N3CCC(NC(=O)c4ccc5cc[nH]c5c4)CC3)n[nH]2)cc1	-11.7%
O=C(O)C1CCc2nnc(C3CCCN(C(=O)c4ccc(C(F)(F)F)cc4)C3)n21 (stereo not drawn)	3.5%
COc1ccc(-c2cc(C(C)=O)c(C)n2CCC(=O)NCc2ccccc2OC)cc1	-12.5%
Cc1ccc(NC(=O)N2CCc3c(c4ccccc4n3C)C2)cc1C	-17.9%
CCOC(=O)c1c(C)oc2nc(C)nc(NCCCN3CCN(c4ccccc4)CC3)c12	-13.5%
Cc1ccc2c(c1)-c1c(c(C(=O)N3CCN(c4cc(C)ccc4C)CC3)nn1C)CS2	12.6µM*
COC(=O)c1ccc2nc(C[C@@H]3C[C@@H](C(C)C)[C@H](CNC(=O)COCC(=O)O)C=C3C)[nH]c2c1	-14.3%
O=C(NCc1ccc2c(c1)CCN2C(=O)c1ccc(Cl)cc1)c1ccco1	35.4%
C[C@]1(CO)[C@H]2Cc3sc(NC(=O)c4ccco4)nc3[C@@H](CC(=O)NCc3cccnc3)[C@]2(C)CC[C@H]1O	7.08µM*
Cc1nn(-c2ccc(C(F)(F)F)cc2)c(C)c1[C@@H]1C=C[C@@H](NC(=O)CC(C)(C)CC(=O)O)C1	i
COc1ccc(CCN2C(=O)O[C@@H]3CN(C(=O)NCc4ccccc4)C[C@@H]32)cc1	-9.3%
CC(C)(NC(=O)c1cccs1)C(=O)N[C@@H]1CCOC[C@H]1OCC1CCC1	-2.9%
O=C(Nc1cccn2nc(C3CCC3)nc12)c1ccc(F)cc1	i
Clc1ccc(-c2cnc([C@@H]3COCCN3CC3CC3)[nH]2)s1	i
Cc1nc(CC(=O)N2CCn3nc(CCC(=O)N4CCC(O)CC4)cc3C2)n[nH]1	2.2%
C[C@@]1(O)CCN(Cc2cccc(F)c2)C[C@H]1N1CCCC1	-22.6%[5.79 µM]
COC(=O)N1CCc2nc(-c3ccc(OC)cc3)nc(-c3ccccc3)c2C1	i
CC(C)(Oc1nn(CCN2CCOCC2)c2ccccc12)C(=O)NCc1ccccc1	11.2µM*
N#Cc1ccccc1CN1CC[C@@H]2C(=O)NCCCCCCN(Cc3ccncc3)[C@@H]2C1	-47.2%
O=C1CCN(C(=O)C2CCN(C(=O)C3CCCC3)CC2)CCCCCCN1	10.5%

Screens as filed in PubChem BioAssay.
